This is an account of results in PubChem BioAssay.

Experiment [1] in a line: compounds binding Alexa647 anti-His antibody – biochemical, small-molecule microarray, 635 nm fluorescence, artefact control for SMM control protein annotation, primary screen (AID 1128).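 Note: score merges feature fluorescence with signal-to-noise for each printed compound spot.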 The following applies: higher = more signal.
Experiment [2] relates to Human papillomavirus type 1a E7 protein (residues 1-88). Briefly: HPV1a E7 small-molecule binders, primary screen, biochemical, small-molecule microarray, residues 1-88, 635 nm (AID 1129). The following applies: small-molecule microarray binding, fluorescence 635 nm; higher = more signal.
Experiment [3] addresses Focal adhesion kinase 1 (Homo sapiens) (UniProt Q05397). Description: PTK2 protein binding on printed compound slides – biochemical, small-molecule microarray, 635/667 nm fluorescence, BSA, DTT, primary screen (AID 1130).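 Note: composite of spot emission at 667 nm and signal to noise over triplicate slides.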 The following applies: 635 nm fluorescence, higher = more signal.
Experiment [4] deals with Fibrinogen (Alexa647-labelled). Briefly: Alexa647-fibrinogen binding to printed small molecules – biochemical, small-molecule microarray, 635/667 nm fluorescence, artefact control for SMM control-protein annotation, profiling panel (AID 1131).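 Note: z-score merges 667 nm fluorescence with per-spot signal-to-noise over triplicate slides.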 The following applies: fibrinogen-A647 binding fluorescence, higher = more signal.
Experiment [5] deals with Follistatin (Homo sapiens) (UniProt P19883). Briefly: FST protein binding to printed compounds – biochemical, small-molecule microarray, 635/667 nm fluorescence, primary screen (AID 1132). Particulars: 635 nm fluorescence, higher = more signal.
In experiment [6] the target is Fibroblast growth factor 2 (Homo sapiens) (UniProt P09038). Description: basic fibroblast growth factor binding to printed compounds – biochemical, small-molecule microarray, 635/667 nm fluorescence, primary screen (AID 1133). Particulars: FGF2, fluorescence 635/667, higher = more signal.
The nature of experiment [7]: JC-1 mitochondrial potential readout, lung cancer cells – cell-based, A549, JC-1 fluorescence, basal, 24 h, 100 nL, profiling panel (AID 1138).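 Note: A549 lung adenocarcinoma cells under basal conditions with no added stimulus; test concentration not given here.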 The following applies: higher = more signal.
The test system of another experiment is Lefty1. Briefly: Lefty1 protein binding to printed compounds – biochemical, small-molecule microarray, 635/667 nm fluorescence, primary screen (AID 1139). The following applies: fluorescence 635/667, higher = more signal.
Experiment [8] relates to wheat germ agglutinin (Triticum aestivum), Alexa647-labelled. Briefly: Alexa647-WGA lectin binding to printed small molecules – biochemical, small-molecule microarray, 635/667 nm fluorescence, artefact control for SMM control-protein annotation, profiling panel (AID 1140).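 Note: score merges 667 nm feature emission with signal to noise over triplicate slides.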 Particulars: WGA-A647 binding, 635 nm fluorescence, higher = more signal.
Experiment [9] deals with Luciferin 4-monooxygenase (Photinus pyralis) (UniProt P08659). Briefly: inhibition of purified Photinus pyralis luciferase – biochemical, luminescence, purified enzyme, 2006 set, primary screen (AID 1141).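 Note: cell-free assay with purified firefly luciferase at 100 ng per well in PBS; test concentration not given here.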 The following applies: purified firefly luciferase, SteadyGlo luminescence, 30 min; higher = more signal, called active from +8 up or from −8 down.
For experiment [10], the system named is Wnt5a (protein binding on small-molecule microarray). Briefly: small molecules binding Wnt5a protein – biophysical, small-molecule microarray, 635/667 nm fluorescence, primary screen (AID 1142).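 Note: fluorescence read at 667 nm with signal to noise per printed feature.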 Particulars: 635 nm fluorescence, higher = more signal.
A short description of experiment [11]: ATP-based viability of Huh7 replicon cells – cell-based, CellTiter-Glo luminescence, basal, 48 h, cytotoxicity control for HCV replication inhibitor project, primary screen (AID 1143).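 Note: Huh7 hepatoma cells carrying a hepatitis C replication reporter with no stimulus; test concentration not given here.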 Particulars: higher = more signal, called active from +8 up or from −8 down. (In general: In antiviral work, replicon cells carry a viral genome segment that copies itself.)
Experiment [12] in a line: Pseudomonas biofilm growth suppression – PAO1 strain, BacTiter-Glo luminescence, LB-PBS, primary screen (AID 1144). Particulars: P. aeruginosa PAO1 biofilm, 12 h, higher = more signal.
Experiment [13] is described as follows: basal CRE-LacZ reporter activity in PC12 – cell-based, unstimulated, primary screen (AID 1145). Particulars: no forskolin, luminescence, 4.5 h, higher = more signal, called active from +8 up or from −8 down.
Experiment [14] can be described thus: forskolin-driven CRE-LacZ activity in PC12 – cell-based, CRE-LacZ reporter, forskolin-stimulated, primary screen (AID 1146).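 Note: PC12 cells with 6xCRE LacZ reporter stimulated by forskolin 10 µM; beta-galactosidase reporter signal reflecting CREB driven transcription.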 Particulars: luminescence, 4.5 h, higher = more signal, called active from +8 up or from −8 down.
For experiment [15], the target named is Streptavidin (Streptomyces avidinii) (UniProt P22629). Description: compounds binding control protein streptavidin – biophysical, small-molecule microarray, 635/667 nm fluorescence, artefact control for SMM compound annotation, primary screen (AID 1147).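 Note: signal reflects streptavidin binding to arrayed compounds as a control protein.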 The following applies: higher = more signal.
A short description of experiment [16]: probe aInhba binding on compound microarray – biochemical, small-molecule microarray, 635/667 nm fluorescence, primary screen (AID 1148).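 Note: score merges 667nm spot fluorescence with signal-to-noise for antibody binding to printed compounds.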 Particulars: higher = more signal.
Experiment [17] addresses Torsin-1A (Homo sapiens) (UniProt O14656). Briefly: TOR1A wild-type binding on microarray – cell lysate, small-molecule microarray, lysate, 635/667 nm, primary screen (AID 1149). Particulars: COS7 hTOR1A-WT lysate, 635 nm fluorescence, higher = more signal.
Experiment [18] has the same target. Description: torsin A mutant lysate binding on microarrays – cell lysate, small-molecule microarray, COS7 lysate, 635/667 nm fluorescence, primary screen (AID 1150).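 Note: score pools 667 nm emission and signal to noise measuring lysate protein binding.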 The following applies: COS7 hTOR1A mutant lysate, 635 nm fluorescence, higher = more signal.
The test system of experiment [19] is Sonic hedgehog protein (Shh). Briefly: Sonic hedgehog microarray binding compounds – biochemical, small-molecule microarray, 635/667 nm fluorescence, primary screen (AID 1151).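 Note: Shh protein binding to compounds spotted on small-molecule microarray slides; score combines spot fluorescence intensity with signal-to-noise across triplicate slides.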 The following applies: 635 nm fluorescence, higher = more signal.

Active and inactive are the calls of the source. Unless noted, the rule behind the calls is not given here.

Chain of Follistatin (Homo sapiens) (P19883 whole entry, looked up): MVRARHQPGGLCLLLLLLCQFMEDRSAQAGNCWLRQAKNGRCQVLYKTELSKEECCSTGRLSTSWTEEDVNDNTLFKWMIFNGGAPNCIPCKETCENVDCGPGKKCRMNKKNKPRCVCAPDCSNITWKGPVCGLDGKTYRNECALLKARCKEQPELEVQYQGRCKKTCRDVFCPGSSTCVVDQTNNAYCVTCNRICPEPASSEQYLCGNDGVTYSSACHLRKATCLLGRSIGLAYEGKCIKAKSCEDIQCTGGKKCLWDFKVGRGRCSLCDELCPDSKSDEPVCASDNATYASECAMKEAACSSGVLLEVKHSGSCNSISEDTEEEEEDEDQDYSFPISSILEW
Chain of Streptavidin (Streptomyces avidinii) (P22629 whole entry, looked up): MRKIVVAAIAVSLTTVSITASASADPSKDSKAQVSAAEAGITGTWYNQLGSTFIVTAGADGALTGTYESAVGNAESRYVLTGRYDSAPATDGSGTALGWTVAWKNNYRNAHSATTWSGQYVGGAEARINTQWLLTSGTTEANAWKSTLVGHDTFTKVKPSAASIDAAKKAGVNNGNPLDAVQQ
Chain of Fibroblast growth factor 2 (Homo sapiens) (P09038 whole entry, looked up): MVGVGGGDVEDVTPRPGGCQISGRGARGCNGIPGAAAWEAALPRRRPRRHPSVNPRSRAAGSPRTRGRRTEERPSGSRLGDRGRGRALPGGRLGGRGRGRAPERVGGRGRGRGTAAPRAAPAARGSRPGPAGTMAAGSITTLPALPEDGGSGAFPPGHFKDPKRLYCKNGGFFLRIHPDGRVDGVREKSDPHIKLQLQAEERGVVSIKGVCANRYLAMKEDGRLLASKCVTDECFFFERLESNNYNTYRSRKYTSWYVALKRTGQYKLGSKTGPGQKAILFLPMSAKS
Chain of Luciferin 4-monooxygenase (Photinus pyralis) (P08659 whole entry, looked up): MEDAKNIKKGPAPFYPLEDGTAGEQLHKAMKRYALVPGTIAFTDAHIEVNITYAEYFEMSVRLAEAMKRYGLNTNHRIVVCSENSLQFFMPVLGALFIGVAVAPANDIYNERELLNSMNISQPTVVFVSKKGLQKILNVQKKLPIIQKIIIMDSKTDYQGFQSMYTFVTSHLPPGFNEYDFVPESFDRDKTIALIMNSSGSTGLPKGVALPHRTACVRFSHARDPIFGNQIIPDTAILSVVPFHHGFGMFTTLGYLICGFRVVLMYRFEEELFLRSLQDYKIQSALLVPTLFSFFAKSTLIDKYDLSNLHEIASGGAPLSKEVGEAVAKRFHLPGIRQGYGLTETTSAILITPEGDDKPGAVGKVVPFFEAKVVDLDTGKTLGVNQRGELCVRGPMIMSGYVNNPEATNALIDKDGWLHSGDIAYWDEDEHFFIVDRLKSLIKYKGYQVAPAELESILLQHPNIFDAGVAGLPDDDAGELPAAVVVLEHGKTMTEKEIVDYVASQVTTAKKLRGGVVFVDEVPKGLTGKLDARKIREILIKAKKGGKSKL
Chain of Torsin-1A (Homo sapiens) (O14656 whole entry, looked up): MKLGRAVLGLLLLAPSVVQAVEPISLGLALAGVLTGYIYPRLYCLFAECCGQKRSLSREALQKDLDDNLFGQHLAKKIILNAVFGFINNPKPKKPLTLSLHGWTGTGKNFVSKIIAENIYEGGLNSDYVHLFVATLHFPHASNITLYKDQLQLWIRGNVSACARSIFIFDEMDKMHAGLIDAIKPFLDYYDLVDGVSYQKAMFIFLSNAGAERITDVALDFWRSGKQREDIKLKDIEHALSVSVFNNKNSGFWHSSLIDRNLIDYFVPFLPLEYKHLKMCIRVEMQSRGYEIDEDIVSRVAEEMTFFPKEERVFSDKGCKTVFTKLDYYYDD
Chain of Focal adhesion kinase 1 (Homo sapiens) (Q05397 whole entry, looked up): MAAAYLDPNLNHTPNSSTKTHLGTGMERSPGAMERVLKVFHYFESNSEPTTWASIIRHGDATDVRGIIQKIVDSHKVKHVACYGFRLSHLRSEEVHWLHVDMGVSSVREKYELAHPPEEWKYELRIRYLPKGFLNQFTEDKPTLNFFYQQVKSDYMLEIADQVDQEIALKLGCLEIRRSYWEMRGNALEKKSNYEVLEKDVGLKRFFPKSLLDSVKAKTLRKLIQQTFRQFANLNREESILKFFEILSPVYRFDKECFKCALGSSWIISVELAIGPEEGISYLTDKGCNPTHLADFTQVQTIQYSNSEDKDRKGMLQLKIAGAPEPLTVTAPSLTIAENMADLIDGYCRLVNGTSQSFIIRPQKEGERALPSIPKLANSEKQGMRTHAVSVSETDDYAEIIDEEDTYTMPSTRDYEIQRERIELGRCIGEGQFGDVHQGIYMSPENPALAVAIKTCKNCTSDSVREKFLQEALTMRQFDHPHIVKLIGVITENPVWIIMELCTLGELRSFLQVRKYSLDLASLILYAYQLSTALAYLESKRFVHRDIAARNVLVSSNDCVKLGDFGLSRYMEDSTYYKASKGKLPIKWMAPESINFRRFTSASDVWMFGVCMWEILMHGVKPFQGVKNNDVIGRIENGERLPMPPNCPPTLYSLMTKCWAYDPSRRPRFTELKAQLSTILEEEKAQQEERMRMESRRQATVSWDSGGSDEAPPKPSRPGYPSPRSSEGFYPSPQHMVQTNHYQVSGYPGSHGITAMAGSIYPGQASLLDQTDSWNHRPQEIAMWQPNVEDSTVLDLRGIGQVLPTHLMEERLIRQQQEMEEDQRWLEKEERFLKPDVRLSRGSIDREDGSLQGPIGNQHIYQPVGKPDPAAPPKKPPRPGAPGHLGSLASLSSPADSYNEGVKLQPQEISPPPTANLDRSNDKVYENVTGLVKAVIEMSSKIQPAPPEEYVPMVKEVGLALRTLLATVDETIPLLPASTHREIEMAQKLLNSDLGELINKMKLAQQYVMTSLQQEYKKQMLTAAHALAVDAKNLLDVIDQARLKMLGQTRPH

Consider `O=C1C[C@@H](O)[C@@H](O)[C@@H]2[C@@H]3C(=O)N(C[C@@H]4CCCO4)C(=O)[C@@H]3CC[C@@H]12`, for which the composite z-score in experiment [1] was 0.318; in experiment [2] it was 0.476; in [3], 0.181; in experiment [4], 0.517; in experiment [5], 0.848; in experiment [6], 0.657. Besides, the composite z-score in the experiment with Lefty1 worked out at 0.42; in experiment [8] it was 0.208; in experiment [10] it was 0.191; in [15], 0.622; in [16] it was 0.0956; with Torsin-1A (Homo sapiens) [17], 0.232. Moreover, the figures for the composite z-score (with Torsin-1A (Homo sapiens) [18]; in [19]) were 0.206 and 0.678, respectively. Besides, the z-score in experiment [7] is 0.52; in experiment [9], -0.658 (inactive); in experiment [11], 0.149 (inactive); in experiment [12] it was -0.213 (inactive); in experiment [13], 0.246 (inactive); in experiment [14], 0.287 (inactive).
Regarding `COC(=O)CC=C[C@@H](C)[C@@H](C=NO[C@H](C)c1cn([C@@H]2COC[C@H]2O)nn1)NS(=O)(=O)c1ccc(C)cc1`, the composite z-score in [1] is 1.41; in experiment [2], -0.0194; in experiment [3] it was -0.217; in experiment [4], 0.533; in experiment [5], 1.08; in [6], 0.845. Moreover, the composite z-score in the experiment with Lefty1 is 1.26; in [8], 0.521; in experiment [10], -0.0155; in experiment [15], -0.262; in experiment [16], 0.0173; with Torsin-1A (Homo sapiens) [17], 0.68. In addition, the composite z-score in the experiment with Torsin-1A (Homo sapiens) [18] was 0.429; in [19], 0.691. For the same molecule, the z-score in experiment [7] was 0.109; in [9], 0.316 (inactive); in experiment [11], 0.23 (inactive); in [12], -0.668 (inactive); in [13], 1.08 (inactive); in experiment [14], -0.112 (inactive).
Turning to `C=Cc1ccc([C@H]2N[C@H](C(=O)O)CC[C@@H]2C)cc1`, the composite z-score was 0.126 in [1]; -1.47 in experiment [2]; -0.584 in [3]; -0.719 in [4]; 0.632 in experiment [5]; 0.486 in [6]. The composite z-score in the experiment with Lefty1 is 0.431; in [8], 0.388; in experiment [10], -0.0905; in [15] it was -0.536; in experiment [16] it was -0.0714; with Torsin-1A (Homo sapiens) [17], -0.188. In addition, the results for the composite z-score (in the experiment with Torsin-1A (Homo sapiens) [18]; in [19]) were 0.307 and 0.36, respectively. Besides, the z-score is 1.28 in [7]; -0.33 (inactive) in experiment [9]; 0.369 (inactive) in experiment [11]; 0.53 (inactive) in [12]; -0.346 (inactive) in experiment [13]; 0.179 (inactive) in experiment [14].
For `C#CCCCON=C1[C@H]2CCn3c(=O)n(C)c(=O)n3[C@H]2[C@H](O)[C@@H]2O[C@H]12`, the composite z-score in experiment [1] is 0.196; in experiment [2], 0.746; in [3] it was -0.103; in experiment [4] it was 0.615; in experiment [5] it was 0.72; in experiment [6], 0.916. The composite z-score in the experiment with Lefty1 is 0.363; in experiment [8], -0.0602; in experiment [10] it was 0.119; in [15], 0.38; in experiment [16], 0.0471; with Torsin-1A (Homo sapiens) [17], 0.326. The composite z-score with Torsin-1A (Homo sapiens) [18] was found to be 0.693; in [19], 0.837. For the same molecule, the z-score in experiment [7] was 1; in [9] it was -1.25 (inactive); in experiment [11], 0.119 (inactive); in experiment [12] it was 0.806 (inactive); in experiment [13] it was 0.523 (inactive); in experiment [14], -0.149 (inactive).
Take `CCOC(=O)[C@H](Cc1ccccc1)NC(=O)CCC1CC(OC(=O)NCCc2ccc(F)cc2)CC2(CCCC(COC(=O)NCCOC)O2)O1` (stereo not given in full): the composite z-score in [1] was found to be 0.384; in experiment [2] it was 1.17; in experiment [3], 2.79; in experiment [4] it was 0.916; in experiment [5] it was 1.01; in experiment [6] it was 0.557. In addition, the composite z-score in the experiment with Lefty1 is 1.26; in experiment [8], 0.526; in experiment [10], 1.58; in [15] it was 1.19; in [16], 0.122; in the experiment with Torsin-1A (Homo sapiens) [17] it was 0.998. The composite z-score in the experiment with Torsin-1A (Homo sapiens) [18] came out at 0.753; in [19], 0.784. The z-score in [7] was 0.671; in [9] it was -0.24 (inactive); in experiment [11], -0.326 (inactive); in [12], -0.852 (inactive); in experiment [13], 0.473 (inactive); in [14], -0.728 (inactive).
